# Experimental data: PubChem BioAssay (Tox21)
# Values joined by “and” are separate entries in the source; they are usually repeats but may differ in a detail not shown here. Identical values can stand only once. Results filed as inconclusive are left out. Entries that show only a call come without a potency. Some compounds were tested as several samples or in several runs, with calls that do not always agree. Active and inactive are the calls of the source. Calls come from the whole dose curve; as a rule, active = well fitted activation curve with a large enough effect in the repeat runs; inconclusive = weak or mixed curves; inactive = no such curve, though single readings can be large or run the other way.
# Target: Nuclear receptor subfamily 1 group I member 3 (Homo sapiens) (UniProt Q14994)
# Experiment: qHTS assay to identify small molecule agonists of the constitutive androstane receptor (CAR) signaling pathway (AID 1224839); note: nearly all actives have a fitted effect of over 15% in size;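 for activation: HepG2 cells stably carrying human CAR and a CYP2B6 luciferase reporter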
# Conditions: HepG2 hCAR CYP2B6-luciferase, agonist mode, 24 h; series mostly up to 92.4 µM; activation: at the top concentration
# Text: National Center for Advancing Translational Sciences [NCATS] NIH Chemical Genomics Center [NCGC] U.S. Environmental Protection Agency [EPA] National Institutes of Environmental Health Sciences [NIEHS] National Toxicology Program [NTP] Assay overview: The constitutive androstane receptor (CAR) is a nuclear receptor which regulates multiple drug metabolizing enzymes (DMEs) and transporters. Activating CAR will generally increase the transcription and subsequent translation of CYP2B6 and CYP3A4. These two DMEs represent about 50% of the drug metabolizing potential in the body. […] Recently, there have also been studies performed indicating CARs role in energy metabolism and cancer therapy. Therefore, inducing CARs activity could have a potential effect on diabetes and cancer. Identifying environmental toxins and compounds which modulate CAR, through the use of the Tox21 10K compound collection, will be an important step in determining the toxicity and potential therapeutic effects these factors will have on the human body.
# Assay Protocol Summary: A double-stable (hCAR and CYP2B6-2.2kb) transfected cell line, derived from human hepatoma (HepG2) cells, was utilized for the duration of the quantitative high-throughput screens. The HepG2-CYP2B6-hCAR cells suspended in DMEM culture medium supplemented with 10% FBS, 5 ug/mL blasticidin, 0.5 mg/mL geneticin, 100 U/mL penicillin and 100 ug/mL streptomycin were dispensed at 2500 cells/4 uL/well in 1536-well white solid bottom plates using a Multidrop Combi. After the assay plates were incubated at 37 C/5% CO2 for 4 hrs, 23 nL of compounds at 15 concentrations (from 5-48 columns) or positive control (from 1 to 4 columns) were transferred to the assay plates using a Pintool station. One uL of PK11195, was added using a Flying Reagent Dispenser to generate a final concentration of 0.75 uM PK11195 inside each well. After a 24 hr incubation period at 37 C/5% CO2, four uL of ONE-Glo reagent was added into the assay plates using a Flying Reagent Dispenser. After a 30 min incubation period at room temperature, the luminescence intensity in the assay plates was measured using a ViewLux plate reader.
# Potency is the fitted concentration of half-maximal effect.
# Nuclear receptor subfamily 1 group I member 3 (Homo sapiens), sequence (Q14994 whole entry, looked up): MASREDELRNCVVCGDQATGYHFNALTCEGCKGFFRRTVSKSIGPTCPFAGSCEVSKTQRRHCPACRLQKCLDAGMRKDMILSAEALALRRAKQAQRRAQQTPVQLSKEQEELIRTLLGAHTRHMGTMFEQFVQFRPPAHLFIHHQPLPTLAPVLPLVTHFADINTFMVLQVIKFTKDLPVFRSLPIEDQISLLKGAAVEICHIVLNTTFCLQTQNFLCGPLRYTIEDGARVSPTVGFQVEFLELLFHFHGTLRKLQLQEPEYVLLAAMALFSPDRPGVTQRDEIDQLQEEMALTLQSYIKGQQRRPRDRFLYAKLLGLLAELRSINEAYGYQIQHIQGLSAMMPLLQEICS
Structure (SMILES),Potency,activation
Cc1ccc(C(C)(C)C)c(O)c1,inactive,
CC1(C)C(C=C(Cl)Cl)C1C(=O)OCc1cccc(Oc2ccccc2)c1 (stereo not given),6.81 µM (active) and 6.11 µM (active),
O=C(O)CCCC(=O)O,,-1.19% (inactive)
Nc1cc([N+](=O)[O-])ccc1C(=O)O,inactive,
C=CC(C)(O)CCC=C(C)C (stereo not given),inactive,
CNC[C@H](O)c1ccc(O)c(O)c1,inactive,
C1COCCN1,inactive,
C=CC(=O)OCCCC,inactive,
CC1(C)NC(=O)N(c2ccc([N+](=O)[O-])c(C(F)(F)F)c2)C1=O,inactive,
O=[Se](O)O,inactive,
CC(=O)[C@@]1(O)CC[C@H]2[C@@H]3C[C@H](C)C4=CC(=O)C=C[C@]4(C)[C@@]3(F)[C@@H](O)C[C@@]21C,inactive,
Cc1cccc(Nc2ccccc2C(=O)O)c1C,inactive,
COc1ccc2nc(N)sc2c1,54.5 µM (active) and 27.3 µM (active),
Oc1c(Cl)ccc(Cl)c1Cl,inactive,
Cc1ccc(C(C)(C)C)cc1,inactive,
CC(=O)Oc1c(C)c(C)c2c(c1C)CC[C@@](C)(CCC[C@H](C)CCC[C@H](C)CCCC(C)C)O2,inactive,
Cc1ccc([N+](=O)[O-])c(C)c1,inactive,
COC(=O)C(C)Oc1ccc(Oc2ncc(C(F)(F)F)cc2Cl)cc1 (stereo not given),inactive,
Nc1ccc2c(c1)C(=O)c1ccccc1C2=O,1.34 µM (active) and 969 nM (active),
Cc1ccc(C)c(O)c1,inactive,

Structure (SMILES),Potency,activation
O=C(O)COCCN1CCN(C(c2ccccc2)c2ccc(Cl)cc2)CC1 (stereo not given),inactive,
CCCCCCCCCCCCCO,inactive,
CCOC(=O)C(C)Oc1ccc(Oc2cnc3cc(Cl)ccc3n2)cc1 (stereo not given),,11.5% (inactive)
CN(C)C,inactive,
c1ccc2c(c1)[nH]c1ccccc12,60.1 µM (active),
C[C@]12CC[C@@H]3c4ccc(O)cc4CC[C@H]3[C@@H]1CC[C@@H]2O,9.67 µM (active) and 10.9 µM (active),
CC(C)(C)c1cccc(C(C)(C)C)c1O,,2.58% (inactive)
CC/C=C\C/C=C\C/C=C\CCCCCCCC(=O)O,inactive,
CN1CCOCC1,inactive,
CC(C)(Oc1ccc(Cl)cc1)C(=O)O,inactive,
COC(=O)CC(=O)OC,inactive,
Nc1cc(Cl)c(N)c(Cl)c1,,-10.1% (inactive)
CC(=O)Nc1ccc2c(c1)Cc1cc(NC(C)=O)ccc1-2,inactive and 7.7 µM (active),
CCCCCCCCCCCCO,inactive,
COC(=O)c1ccc(C)cc1,inactive,
c1ccc2cc3ccccc3cc2c1,19.9 µM (active) and 21.7 µM (active),
CCCCCCCCCCC(CO)CCCCCCCC (stereo not given),inactive,
Brc1nc2ccccc2s1,,6.67% (inactive)
Clc1ccc(Sc2cc(Cl)c(Cl)cc2Cl)cc1,,12.7% (inactive)
C=C[C@@]1(C)CC(=O)[C@]2(O)[C@@]3(C)[C@@H](O)CCC(C)(C)[C@@H]3[C@H](O)[C@H](OC(C)=O)[C@@]2(C)O1,inactive,
